Bioassay records as filed in PubChem BioAssay.
Compounds with a hit are over-represented: about 6.8% of the library has one in this group of screens.
T cruzi growth-1: inhibitors of T. cruzi proliferation | T. cruzi beta-gal in NIH3T3, GalScreen luminescence, 90 h | inhibition, % at 8.34 µM | 77,000 compounds, 5.9% hits;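 active = mean inhibition above about 93%, with at least 55% of replicates each passing it, limit read from the data, passing the limit was not always enough; inconclusive = only one of those two conditions holds; inactive = neither condition holds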
Pf Dd2 inh: blocks growth of Plasmodium falciparum Dd2 parasites. P. falciparum Dd2 growth, SYBR Green, 72 h; hits give low values. activity change, % at 10 µM. 94,000 compounds, 2.3% hits. AID 1159554; in the data active = activity change below about -80%; inconclusive = no clear call, values can overlap the other calls
C diff growth: C. difficile growth inhibition. AID 1259249. growth activity, negative = inhibition, % at 16 µg/mL (by protocol). Clostridium difficile clinical isolate growth, OD600, 24 h; hits give low values. 86,000 compounds, 0.25% hits;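 active = mean growth activity at or below -80% and every replicate also at or below -80%; inconclusive = mean at or below -80% but some replicate above -80%; inactive = mean growth activity above -80%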;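 note: 0% = DMSO wells and -100% = levofloxacin 16 µg/mL wells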
T cruzi growth-2: Trypanosoma cruzi proliferation inhibition | 5,600 compounds, 72% hits | T. cruzi beta-gal in NIH3T3, GalScreen luminescence, 90 h | inhibition, % at 8.35 µM | shares compounds with T cruzi growth-1;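 active = mean replicate inhibition above about 95% and at least 55% of replicates individually reaching it, limit read from the data; inconclusive = only one of the two criteria is met; inactive = neither criterion is met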
T cruzi growth-3: blocks T. cruzi growth in NIH3T3 host cells; shares compounds with T cruzi growth-1; T. cruzi beta-gal in NIH3T3, GalScreen luminescence, 90 h; inhibition, % at 2.09 µM; 5,600 compounds, 21% hits; AID 651740;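 active = mean inhibition above about 95%, with at least 55% of replicates also reaching it, limit read from the data; inconclusive = meets just one of the two conditions; inactive = meets neither condition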;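 note: plate controls were neutral control median for no effect and positive control median for full effect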
3T3 cytotox: NIH/3T3 (mouse) viability loss; NIH/3T3 viability, CellTiter-Glo ATP luminescence, 90 h; AID 651742; cytotoxicity (signal decrease), % at 8.35 µM; shares compounds with T cruzi growth-1; 5,600 compounds, 14% hits;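 active = mean signal decrease across replicates above about 35% based on untreated-well scatter, with enough replicates individually passing, limit read from the data; inconclusive = no rule stated though some were filed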;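 note: 0% = median of neutral control wells and 100% = median of positive control wells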
NIH3T3 tox 2: NIH/3T3 (mouse) viability loss; inhibition, % at 24.9 µM; 5,600 compounds, 56% hits; NIH/3T3 viability, CellTiter-Glo ATP luminescence, 90 h; shares compounds with T cruzi growth-1;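 active = mean loss of cell viability signal at or above a set limit, and enough replicates individually reaching it; inconclusive = meets only the mean limit or only the replicate share; inactive = meets neither condition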;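 note: 0% = median of neutral control wells and 100% = median of positive control wells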
Active calls of the source: *; ? = inconclusive; . = no result given.

SMILES | T cruzi growth-1 | Pf Dd2 inh | C diff growth | T cruzi growth-2 | T cruzi growth-3 | 3T3 cytotox | NIH3T3 tox 2
C[C@@H]1CN([C@H](C)CO)C(=O)Cc2cc(NC(=O)Nc3ccc(F)cc3)ccc2O[C@@H]1CN(C)CC1CCCCC1 | 69 | -33 | 4 | . | . | . | .
C[C@H]1CN([C@@H](C)CO)C(=O)c2cccc(NC(=O)CCCCCC(=O)Nc3ccccc3N)c2O[C@@H]1CN(C)C(=O)Nc1cccc2ccccc12 | . | -46 | -5 | . | . | . | .
C[C@@H](O)C#Cc1ccc([C@H]2[C@@H](CO)N3CCCCN(CC4CCOCC4)C[C@@H]23)cc1 | 16 | -17 | -3 | . | . | . | .
COCC#Cc1ccc2c(c1)O[C@@H](CN(C)C(=O)NC(C)C)[C@H](C)CN([C@H](C)CO)S2(=O)=O | 33 | . | -2 | . | . | . | .
CO[C@@H](CN(C)S(=O)(=O)c1ccc(Cl)cc1)[C@H](C)CN(Cc1ccccc1Cl)[C@@H](C)CO | 71 | -28 | . | . | . | . | .
CCC(=O)N1CC(=O)N2[C@H](C1)[C@@H](c1ccc(-c3cccnc3)cc1)[C@@H]2CO | . | 13 | 0 | . | . | . | .
COc1ccc2c3c([nH]c2c1)[C@@H](CO)N(Cc1nccs1)CC31CCN(Cc2ccncc2)CC1 | . | -65 | 8 | . | . | . | .
O=C(c1ccc2c(c1)OCO2)N1C[C@H]2[C@@H](c3ccccc31)[C@H](CO)N2Cc1ccc2c(c1)OCO2 | 43 | -12 | 9 | . | . | . | .
CO[C@@H]1CN(C)C(=O)c2ccc(NC(=O)c3ccc(F)cc3)cc2OC[C@@H](C)N(C(=O)CC2CC2)C[C@H]1C | -1 | -8 | . | . | . | . | .
O=C(Nc1ccccc1Cl)N1C[C@H]2[C@@H](c3ccccc31)[C@@H](CO)N2Cc1ccccc1 | 73 | 2 | 4 | . | . | . | .
Cc1ccc(S(=O)(=O)Nc2ccc3c(c2)C(=O)N([C@@H](C)CO)C[C@H](C)[C@@H](CN(C)S(=O)(=O)c2ccc(F)cc2)OCCCC[C@H](C)O3)cc1 | . | -79 | -7 | . | . | . | .
CCCNC(=O)N1[C@H](CO)[C@H](c2ccc(C#Cc3cccc(F)c3)cc2)[C@@H]1C#N | . | -52 | 5 | . | . | . | .
O=C(Nc1cc(F)ccc1F)N1CCCCN2[C@H](CO)[C@H](c3ccc(-c4cncnc4)cc3)[C@H]2C1 | 112* | 9 | -7 | 107* | 25 | -3 | -16
C[C@H](CO)N1C[C@H](C)[C@@H](CN(C)C(=O)C2CC2)Oc2ncc(C#Cc3cccc(F)c3)cc2C1=O | 52 | -21 | -2 | . | . | . | .
CN(C)C(=O)C[C@H]1CC[C@@H]2[C@@H](COc3ccc(NC(=O)C4CCCC4)cc3C(=O)N2C)O1 | . | 20 | 4 | . | . | . | .
COc1ccc(S(=O)(=O)N(C)C[C@@H]2OCCCC[C@H](C)Oc3ccc(NC(=O)NC4CCCCC4)cc3C(=O)N([C@H](C)CO)C[C@@H]2C)cc1 | 102 | -66 | 0 | . | . | . | .
C[C@H](NC(=O)C[C@H]1CC[C@H]2[C@@H](COC[C@@H](O)CN2C(=O)Nc2cc(Cl)cc(Cl)c2)O1)c1ccccc1 | 40 | 2 | . | . | . | . | .
COc1cccc(-c2ccc([C@H]3[C@H](CO)N4CCCCN(C(=O)NC(C)C)C[C@@H]34)cc2)c1 | 108* | 23 | -13 | 110* | 81 | 37* | 31*
CN(C)CCCNC(=O)C[C@H]1CC[C@@H]2[C@H](COC[C@H](O)CN2CC2CCCCC2)O1 | . | 6 | 6 | . | . | . | .
CO[C@@H]1CN(C)C(=O)c2cc(NC(=O)Nc3cccc(F)c3)ccc2OC[C@@H](C)N(C(=O)Nc2c(C)noc2C)C[C@@H]1C | 40 | -72 | . | . | . | . | .
CN1c2ccc(-c3cccc(F)c3)cc2[C@@H]2[C@@H](CCN2S(=O)(=O)c2cccc(F)c2)[C@@H]1CO | 102* | 20 | 1 | 98* | 77 | 59* | 105*
CN1C(=O)c2cc(NC(=O)C3CCCC3)ccc2OC[C@H]2O[C@H](CC(=O)NCCc3ccncc3)CC[C@@H]21 | . | 11 | -7 | . | . | . | .
COc1ccc(S(=O)(=O)N2C[C@@H](O)COC[C@H]3O[C@H](CC(=O)NCc4ccc(Cl)c(Cl)c4)CC[C@@H]32)cc1 | 129* | -8 | 85 | 92 | 22 | -2 | 43*
COc1cccc(NC(=O)N(C)C[C@H]2Oc3cc(C#Cc4ccc(F)cc4)ccc3S(=O)(=O)N([C@H](C)CO)C[C@@H]2C)c1 | 94* | -67 | 1 | 102* | 81 | -10 | 5
O=C(C1CC1)N1CC[C@@H]2[C@H](CO)Nc3ccc(-c4ccc(F)cc4)cc3[C@@H]21 | 42 | 0 | -13 | . | . | . | .
SMILES | T cruzi growth-1 | Pf Dd2 inh | C diff growth | T cruzi growth-2 | T cruzi growth-3 | 3T3 cytotox | NIH3T3 tox 2
COc1ccc(NC(=O)N(C)C[C@@H]2OCCCC[C@@H](C)Oc3ccc(N(C)C)cc3C(=O)N([C@H](C)CO)C[C@H]2C)cc1 | 46 | -52 | -6 | . | . | . | .
C[C@@H]1CN([C@@H](C)CO)S(=O)(=O)c2ccc(C#CCN(C)C)cc2O[C@H]1CN(C)S(=O)(=O)c1cccc(F)c1 | . | -78 | 5 | . | . | . | .
COc1ccc(CN(C)C[C@@H]2Oc3ccc(NS(=O)(=O)c4ccc(Cl)cc4)cc3CC(=O)N([C@@H](C)CO)C[C@@H]2C)cc1 | 17 | -27 | -18 | . | . | . | .
COc1ccc(C#Cc2ccc3c(c2)O[C@H](CN(C)C(=O)Nc2cccc(OC)c2)[C@H](C)CN([C@H](C)CO)S3(=O)=O)cc1 | 98* | -78 | . | 105* | 111* | 1 | 11
OC[C@H]1[C@H](c2ccc(C#CC3(O)CCCC3)cc2)[C@@H]2CN(Cc3cccnc3)CCCCN12 | 108* | 8 | -1 | 98* | 76 | 0 | -18
C[C@@H]1CCCCO[C@H](CN(C)CC2CC2)[C@H](C)CN([C@@H](C)CO)C(=O)c2cc(NC(=O)Nc3ccc(F)cc3)ccc2O1 | 72 | -1 | 3 | . | . | . | .
COc1ccc(CN(C)C[C@@H]2OCCCC[C@H](C)Oc3ccc(NC(=O)NC(C)C)cc3C(=O)N([C@H](C)CO)C[C@@H]2C)cc1 | 48 | -23 | 1 | . | . | . | .
O=C(C1CCC1)N1CCCCN2[C@H](CO)[C@@H](c3ccc(-c4ccncc4)cc3)[C@H]2C1 | 98* | 26 | 4 | 100* | 16 | -7 | 5
N#C[C@H]1[C@@H](c2ccc(C#CC3(O)CCCC3)cc2)[C@@H](CO)N1C(=O)C1CCC1 | 18 | 19 | 1 | . | . | . | .
COc1ccc(S(=O)(=O)N2C[C@H](O)COC[C@H]3O[C@@H](CC(=O)N[C@H]4CCN(Cc5ccccc5)C4)CC[C@@H]32)cc1 | ? | . | 0 | 84 | 40 | -17 | -1
O=C(CN1CCOCC1)N1CCCCN2[C@H](CO)[C@@H](c3ccc(-c4ccccc4)cc3)[C@H]2C1 | -9 | 11 | -5 | . | . | . | .
